Source: PubChem BioAssay (NCI)
About 83,000 compounds went through this panel and 20% of them were active in at least one assay; those are over-represented in the sample as a whole.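 Interpretation: 100, growth as untreated; towards 0, rising growth inhibition; 0, no net growth; 0 to -100, cell death. Compounds scoring below 10 were considered active.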 Values without a mark were called inactive. Activity calls are given as the source filed them.

Legend:
Test in all cases: NCI-60 one-dose screen, 48 h (100 = growth as untreated, 0 = no growth, -100 = all killed)
Settings in all cases: 10 µM unless noted
[1] = system: NCI-H23 lung
[2] = system: NCI-H322M lung
[3] = system: HOP-62 NSCLC
[4] = system: NCI-H460 lung
[5] = system: HOP-92 NSCLC
[6] = system: NCI-H522 lung
[7] = system: A549/ATCC NSCLC
[8] = system: 786-0 renal
[9] = system: DU-145 prostate
[10] = system: K-562 leukemia
[11] = system: MALME-3M melanoma
[12] = system: MDA-MB-231 breast
[13] = system: RXF 393 renal
[14] = system: SF-268 CNS
[15] = system: SF-295 CNS
[16] = system: SF-539 CNS
[17] = system: UACC-257 melanoma
[18] = system: M14 melanoma
[19] = system: HCT-15 colon
[20] = system: COLO 205 colon

SMILES | growth [1] | growth [2] | growth [3] | growth [4] | growth [5] | growth [6] | growth [7] | growth [8] | growth [9] | growth [10] | growth [11] | growth [12] | growth [13] | growth [14] | growth [15] | growth [16] | growth [17] | growth [18] | growth [19] | growth [20]
COc1cccc(/C(C#N)=C/c2nc3c(N4CCOCC4)nc(Cl)nc3n2C)c1 | 25.6% | 63.4% | 35.2% | 17.4% | -66.3% (active) | -64.7% (active) | 29.2% | -69.4% (active) | -77.6% (active) | 0.802% (active) | -45.2% (active) | -68.9% (active) | -84.9% (active) | -24.4% (active) | 85.7% | -20.2% (active) | -57.6% (active) | -54.3% (active) | -46.4% (active) | 
C=C1C(=O)O[C@H]2[C@H]1CC/C(COC(=O)/C=C\C(=O)O)=C\CC[C@@]1(C)O[C@@H]21 | 98.9% | 105% | 99.2% | 107% | 108% | 97.5% | 105% | 109% | 112% | 109% | 99.8% | 103% | 111% | 100% | 96.7% | 93.2% | 99.8% | 110% | 105% | 
O=c1c2cc(F)ccc2sc2c(Nc3ccncc3)nc3ccccc3c12 | 45.9% | 81.4% | 34.7% | -76.7% (active) | 54.5% | 5.65% (active) | -43.8% (active) | -79.8% (active) | 4.28% (active) | -47.1% (active) | 22% | -89.7% (active) | -42% (active) | -10.4% (active) | 101% | 70.8% | 113% | -27.2% (active) | -70.5% (active) | 
Nc1nc2c(ncn2[C@@H]2O[C@H](CS)[C@@H](O)[C@H]2O)c(=O)[nH]1 | 102% | 93.3% | 100% | 102% | 103% | 97.4% | 96.6% | 106% | 105% | 97.2% | 97.5% | 99.3% | 111% | 99.7% | 98.2% | 102% | 94.7% | 102% | 101% | 
COc1ccc2sc3c(NCCCN)nc4ccccc4c3c(=O)c2c1 | 80.7% | 68.9% | 57.2% | -73.3% (active) | 33.9% | 18.7% | -44.8% (active) | 42.3% | -6.46% (active) | -56.9% (active) | 94.2% | 25.3% | 49.5% | 57.6% | 94.5% | 74.1% | 95.7% | 18.9% | -49% (active) | 
COC(=O)c1c2c(c(C)[n+]([O-])c1C)C(=O)C=C(NCc1ccccc1)C2=O | -50% (active) | -5.71% (active) | 2.96% (active) | -13.1% (active) | -27.2% (active) | -26.1% (active) | -4.94% (active) | 4.63% (active) | -92.7% (active) | 1.96% (active) | -96.9% (active) | -26% (active) | -25.3% (active) | -4.22% (active) | -84% (active) | -90.2% (active) | -89.6% (active) | -80.1% (active) | -68.5% (active) | 
C[C@@H](C(=O)NCCCC#Cc1cnc(Nc2ccc(C#N)cc2)nc1NC1CC1)N(C)C(=O)/C=C/CN(C)C | 22.8% | 63% | 44.2% | 15.3% | 107% | 59.1% | 32.8% | 39.8% | 38.4% | 14.1% | 22.5% | 77.8% | -1.36% (active) | 48.4% | 25.9% | 9.99% (active) | 40.2% | 26.7% |  | 
N[C@@H](CC/[N+]([O-])=N/O)C(=O)O | 97.2% | 103% | 101% | 97.9% | 107% | 95.7% | 102% | 104% | 97.8% |  | 101% | 102% |  | 95.9% | 110% | 95% | 112% | 102% | 104% | 104%
